Screening results as filed in PubChem.
HT1080 IDH1KD tx: kills HT-1080 cells with IDH1 knockdown. Potency, µM (series often up to 46.1 µM), usual class: cytotoxic. 2% of 360,000 active. HT-1080 IDH1 knockdown viability, ATP luminescence, 48 h
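Assay cells: HT-1080 with IDH1 knockdown, 750 per well, RPMI/5% FBS. Exposure: 48 h at 37 °C following 2 h pre-incubation. Read: CellTiter-Glo luminescence; fitted concentration-response, curve class assigned.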
HT1080-NT tox: kills 2HG-producing HT-1080-NT fibrosarcoma cells; HT-1080-NT fibrosarcoma viability, CellTiter-Glo ATP luminescence, 48 h; Potency, µM (series often up to 46.1 µM), usual class: cytotoxic; 1.6% of 360,000 active; AID 686970;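 note: NT is the 2HG producing partner of a matched IDH1 knockdown line; nearly all actives have a fitted effect of over 55% in size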
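Compounds were tested in concentration-response format on HT-1080-NT cells for 48 hours at 37 degrees C. Cell viability came from CellTiter-Glo luminescence; curves were classified by r2, response magnitude and activity.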
DT40 TDP1 no CPT: qHTS for Inhibitors of human tyrosyl-DNA phosphodiesterase 1 (TDP1): qHTS in cells in absence of CPT | DT40 Tdp1-/- hTDP1 cells, no CPT, ATP luminescence, 48 h | Potency, µM (top dose mostly 46.2 µM), most hits filed as inhibitors | 15% of 420,000 active; note: nearly all actives have a fitted effect of over 55% in size
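No-CPT arm: Tdp1-/-;hTDP1 DT40 cells (400/well) plus compounds, incubated ≥48 hr at 37 °C. Readout CellTiter-Glo luminescence.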
12-LOX inh: blocks human arachidonate 12S-lipoxygenase | purified 12hLO, xylenol orange hydroperoxide absorbance | 1.1% of 580,000 active | P18054 | Potency, µM (top dose mostly 108 µM), hits mostly inhibitors
Target sequence (P18054 whole entry, looked up): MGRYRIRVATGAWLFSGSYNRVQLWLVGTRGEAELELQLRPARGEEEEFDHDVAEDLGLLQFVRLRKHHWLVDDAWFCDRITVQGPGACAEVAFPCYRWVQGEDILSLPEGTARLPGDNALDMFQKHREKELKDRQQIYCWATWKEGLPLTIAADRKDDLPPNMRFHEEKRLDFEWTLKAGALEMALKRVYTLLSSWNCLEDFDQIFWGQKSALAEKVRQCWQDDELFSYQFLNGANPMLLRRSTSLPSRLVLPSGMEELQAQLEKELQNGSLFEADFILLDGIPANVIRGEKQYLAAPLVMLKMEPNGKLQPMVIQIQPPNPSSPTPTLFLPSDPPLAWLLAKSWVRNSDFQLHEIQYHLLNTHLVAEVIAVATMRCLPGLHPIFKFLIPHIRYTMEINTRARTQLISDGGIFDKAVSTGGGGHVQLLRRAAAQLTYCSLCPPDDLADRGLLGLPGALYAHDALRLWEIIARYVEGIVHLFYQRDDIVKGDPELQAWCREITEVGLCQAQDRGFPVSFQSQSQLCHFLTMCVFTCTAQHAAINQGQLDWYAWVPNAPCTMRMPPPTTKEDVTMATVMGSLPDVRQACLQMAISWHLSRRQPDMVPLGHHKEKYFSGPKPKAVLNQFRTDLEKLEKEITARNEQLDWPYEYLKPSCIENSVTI
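Hydroperoxide product was detected by ferrous iron/xylenol orange as the 573 to 405 nm absorbance ratio. Arachidonic acid at 40 uM (final) was turned over for 30 min at room temperature by 150 nM human 12hLO, pH 7.0 Hepes buffer, after 15 min compound preincubation.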
IL-1B inflam inh: blocks inflammasome-driven IL-1 beta release | THP-1 LPS/ATP IL-1B secretion, AlphaLISA, 16 h; active compounds read low | activity change, % at 57.5 µM | 4.7% of 360,000 active | AID 743279; in the data active = activity change below about -50%; inconclusive = mostly about -30% to -49%
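Secreted IL-1B measured by AlphaLISA bead assay after 16 h compound exposure of THP-1 cells; compounds (final up to 57.5 uM) added 1 h before LPS (250 ng/mL) and ATP (1.25 mM) stimulation; lower signal means less secretion.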
TDP1 cell CPT: DT40-hTDP1 cell growth loss with CPT; 12% of 420,000 active; Potency, µM (series often up to 46.2 µM), actives largely listed as inhibitors; chicken DT40 Tdp1-/-;hTDP1 cells + 20 nM CPT, ATP luminescence, 48 h; note: nearly all actives have a fitted effect of over 55% in size
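Chicken DT40 Tdp1-/- cells stably complemented with human TDP1 were seeded at 400 cells/well in medium containing 20 nM camptothecin, exposed to pin-transferred compounds, and grown at 37 °C for at least 48 hr. Viability was read as ATP luminescence.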
Of the large screens only hits and unclear results are named; the others gave an inactive call. The full list was thinned out, with hits kept by preference. Unless noted, calls come from the whole dose curve; as a rule, active = well fitted curve in the direction sought with a large enough effect; inconclusive = small, poorly fitted or top-dose-only effect, or another doubt; inactive = no such curve, though single readings can be large; an effect the other way counts as inactive or inconclusive.

CCOc1ccc(CCNC(=O)C2CCN(C(=O)c3cc4sccc4n3CC)CC2)cc1OCC	DT40 TDP1 no CPT 18µM, TDP1 cell CPT 16µM (no result: HT1080 IDH1KD tx, HT1080-NT tox, IL-1B inflam inh)
CCCCCCCN1C(Nc2ccccc2)=NC[C@@H]1Cc1ccccc1	HT1080 IDH1KD tx inconclusive, HT1080-NT tox inconclusive, DT40 TDP1 no CPT 18µM, TDP1 cell CPT inconclusive
CCOc1ccc(NC(=S)N2CCN(CCN3C(=O)c4cccc5cccc(c45)C3=O)CC2)cc1	DT40 TDP1 no CPT 26µM, TDP1 cell CPT inconclusive
Cc1cc(/C=N\NC(=O)COc2cccc3cccnc23)c(C)n1-c1ccc(Br)cc1	TDP1 cell CPT inconclusive
CCOc1ccc(-n2c(N)c(C(=O)NCc3ccco3)c3nc4ccccc4nc32)cc1	HT1080 IDH1KD tx inconclusive, HT1080-NT tox inconclusive, DT40 TDP1 no CPT 18µM, IL-1B inflam inh -96, TDP1 cell CPT 21µM (no result: 12-LOX inh)
CC(=O)c1nn(-c2ccc(Br)cc2)cc1C(=O)c1ccccc1	none
COc1ccc(NC(=O)c2cc(-c3cc(C)cc(F)c3)n[nH]2)cc1OC	HT1080 IDH1KD tx inconclusive, DT40 TDP1 no CPT inconclusive, IL-1B inflam inh inconclusive, TDP1 cell CPT 26µM
CC(=O)N1C[C@@H]2CCCN3CCC[C@@H]([C@H]23)[C@H]1CCCC(=O)NCCCc1ccccc1	none (no result: HT1080 IDH1KD tx, HT1080-NT tox, DT40 TDP1 no CPT, IL-1B inflam inh, TDP1 cell CPT)
O=C(Nc1cc(Sc2ccccn2)cc([N+](=O)[O-])c1)c1ccc([N+](=O)[O-])cc1	HT1080 IDH1KD tx inconclusive, HT1080-NT tox inconclusive, DT40 TDP1 no CPT 2.1µM, IL-1B inflam inh -76, TDP1 cell CPT inconclusive
CCCN1CNc2c(c(=O)[nH]c(=S)n2CCc2cccc(Cl)c2Cl)C1	DT40 TDP1 no CPT 10µM, TDP1 cell CPT inconclusive (no result: 12-LOX inh, IL-1B inflam inh)
O=C(COc1ccc(Cl)cc1Cl)N1CCCN(C(=O)COc2ccc(Cl)cc2Cl)CC1	HT1080 IDH1KD tx inconclusive, DT40 TDP1 no CPT inconclusive, 12-LOX inh inconclusive, IL-1B inflam inh -75.9, TDP1 cell CPT inconclusive
COc1ccccc1-c1cn(-c2ccccc2)c(=S)[nH]1	DT40 TDP1 no CPT 21µM, TDP1 cell CPT inconclusive
CCOc1ccc(Sc2cc(C(=O)NCCc3ccccc3)c3ccccc3n2)cc1	none (no result: HT1080 IDH1KD tx, HT1080-NT tox, IL-1B inflam inh)
CC(C)C[C@@H]1NC(=O)[C@H](Cc2ccccc2)N(C)C(=O)[C@H](C)NC(=O)c2ccccc2NC(=O)[C@H](Cc2ccc(O)cc2)N(C)C1=O	DT40 TDP1 no CPT 15µM, TDP1 cell CPT 16µM
COC(=O)c1[nH]c2c(c1C)C(=O)CC(c1cccc(OC)c1)C2 (configuration not stated)	HT1080 IDH1KD tx 0.92µM, HT1080-NT tox 0.731µM, DT40 TDP1 no CPT 1.3µM, TDP1 cell CPT 1.46µM
CN=C1S/C(=C/c2cn(CC(=O)OC)c3ccccc23)C(=O)N1C	DT40 TDP1 no CPT inconclusive, 12-LOX inh 28µM
COc1ccc(-c2c3c(=O)n(C)c(=O)n(C)c3cn2-c2ccccc2O)cc1	TDP1 cell CPT inconclusive
CCOc1ccccc1Oc1ccc(CNC(=O)c2nccnc2N)cn1	none (no result: HT1080 IDH1KD tx, HT1080-NT tox, DT40 TDP1 no CPT, IL-1B inflam inh, TDP1 cell CPT)
CC(=O)NC(CC(=O)NCCN1C(=O)S/C(=C\c2ccccc2)C1=O)c1ccccc1 (configuration not stated)	DT40 TDP1 no CPT inconclusive, TDP1 cell CPT 21µM
N/C(=N\OC(=O)c1ccc(=O)n(Cc2ccc(Cl)cc2)c1)c1ccccn1	HT1080-NT tox inconclusive, DT40 TDP1 no CPT inconclusive, TDP1 cell CPT 21µM
CC(C)Oc1ccc(C(=O)Nc2ccccc2N2CCOCC2)cc1	none
COc1ccc(NC(=O)C2CC(=O)N=C(N)S2)cc1 (configuration not stated)	none
CC1(C)Oc2ccc3ccc(=O)oc3c2/C(=C/Nc2ccccn2)C1=O	DT40 TDP1 no CPT inconclusive, 12-LOX inh inconclusive, TDP1 cell CPT inconclusive
Cn1c(=O)c2c(SCc3ccccn3)nc(CC(C)(C)C)nc2n(C)c1=O	DT40 TDP1 no CPT 21µM, TDP1 cell CPT 21µM
Cc1ccc2[nH]c(=O)c(CN(CCCO)Cc3nnnn3Cc3ccccc3)cc2c1	DT40 TDP1 no CPT 11.2µM, TDP1 cell CPT inconclusive (no result: HT1080 IDH1KD tx, HT1080-NT tox, 12-LOX inh, IL-1B inflam inh)
Cc1ccc(C(=O)CNc2cc(C)ccc2C)cc1	TDP1 cell CPT inconclusive
CCOC(=O)CCN(CC1CC1)C(=O)c1cccs1	none (no result: HT1080 IDH1KD tx, HT1080-NT tox, DT40 TDP1 no CPT, IL-1B inflam inh, TDP1 cell CPT)
